In the supplement of paper PMC10849652:
Of roughly 8,800 targets only a part is listed; those with a hit were picked by preference. About 0.5% of all pairs of compound and target were hits.

Key:
Experiment in all cases: log2 fold change, soluble protein after heating vs DMSO (PISA); higher = thermal stabilisation; K562 lysate, 10 uM; active = over 0.2 and 3.5 SD of the protein, either way, in both replicates (recomputed)
[1] = compound: Cc1cn(-c2cc(NC(=O)c3ccc(C)c(Nc4nccc(-c5cccnc5)n4)c3)cc(C(F)(F)F)c2)cn1 [nilotinib]
Outline: (§1)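 Thermal stability, expressed as log-two fold change relative to solvent controls, is given from duplicates. Crude K562 extract in PBS pH 7.4 with 1 mM MgCl2, at 1 mg/mL protein, was treated with 10 μM compound for 30 min and heated in aliquots for 3 min across 48°C-58°C. After pooling, adjustment to 0.5% NP-40 at 4°C and centrifugation at 21,000xg for 90 min, supernatant protein was measured by TMTpro 16plex LC-MS/MS with channel sums equalised.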

[2] = compound: Cc1nc(Nc2n[nH]c3c2CN(C(=O)N[C@H](CN(C)C)c2ccccc2)C3(C)C)c2sccc2n1
Outline: as §1

[3] = compound: Cc1nc(Nc2ncc(C(=O)Nc3c(C)cccc3Cl)s2)cc(N2CCN(CCO)CC2)n1 [dasatinib]
Outline: as §1

[4] = compound: Cc1ncc(-c2ccnc(Nc3ccc(S(C)(=O)=O)cc3)n2)n1C(C)C
Outline: as §1

[5] = compound: Cn1cc(-c2ccc3c(c2)CCN3C(=O)Cc2cccc(C(F)(F)F)c2)c2c(N)ncnc21
Outline: as §1

[6] = compound: Cn1cc(CNCC2CCN(c3ncc(C(=O)NO)cn3)CC2)c2ccccc21 [quisinostat]
Outline: as §1

[7] = compound: Cn1cncc1[C@@](N)(c1ccc(Cl)cc1)c1ccc2c(c1)c(-c1cccc(Cl)c1)cc(=O)n2C [tipifarnib]
Outline: as §1

[8] = compound: NC(=O)Nc1cc(-c2cccc(F)c2)sc1C(=O)N[C@H]1CCCNC1
Outline: as §1

[9] = compound: NC(=O)c1cnc(N[C@@H]2CCCC[C@@H]2N)nc1Nc1cccc(-n2nccn2)c1
Outline: as §1

[10] = compound: NC1(c2ccc(-c3nc4ccn5c(=O)[nH]nc5c4cc3-c3ccccc3)cc2)CCC1
Outline: as §1

Measured: log2 fold change

PRPF38A (UniProt Q8NAV1)
inactive: [1] 0.076 | [2] 0.018 | [3] -0.055 | [4] -0.088 | [5] -0.001 | [7] -0.016 | [8] 0.092 | [9] 0.003 | [10] 0.049
active: [6] -0.452

PPP2R5C isoform 4 (UniProt Q13362)
inactive: [1] -0.012 | [2] -0.005 | [3] 0.031 | [4] -0.002 | [5] 0.017 | [6] -0.126 | [7] 0.021 | [8] 0.079 | [9] -0.013 | [10] -0.04

PFKP (UniProt Q01813)
inactive: [1] 0.026 | [2] -0.014 | [3] 0.012 | [4] 0.003 | [5] 0.009 | [6] 0.024 | [7] 0.016 | [8] 0 | [9] -0.008 | [10] -0.004

PDE4DIP isoform 4 (UniProt Q5VU43)
inactive: [1] -0.026 | [2] 0.004 | [3] 0.007 | [4] -0.015 | [5] -0.029 | [6] -0.083 | [7] -0.032 | [8] -0.018 | [9] -0.034 | [10] -0.011

PREP (UniProt P48147)
inactive: [1] 0 | [2] -0.014 | [3] -0.026 | [4] -0.002 | [5] 0.007 | [6] 0.008 | [7] 0.023 | [8] 0.011 | [9] 0.006 | [10] -0.005

PGGT1B (UniProt P53609)
inactive: [1] 0.01 | [2] -0.005 | [3] 0.005 | [4] -0.03 | [5] 0.048 | [6] 0.066 | [7] 0.208 | [8] 0.018 | [9] -0.037 | [10] 0.047

POLB (UniProt P06746)
inactive: [1] 0.035 | [2] -0.013 | [3] 0 | [4] -0.026 | [5] 0.008 | [6] -0.028 | [7] 0.002 | [8] 0.022 | [9] 0.012 | [10] -0.053

PRKD2 isoform 3 (UniProt Q9BZL6)
Sequence of UniProt Q9BZL6 (Q9BZL6 whole entry, looked up): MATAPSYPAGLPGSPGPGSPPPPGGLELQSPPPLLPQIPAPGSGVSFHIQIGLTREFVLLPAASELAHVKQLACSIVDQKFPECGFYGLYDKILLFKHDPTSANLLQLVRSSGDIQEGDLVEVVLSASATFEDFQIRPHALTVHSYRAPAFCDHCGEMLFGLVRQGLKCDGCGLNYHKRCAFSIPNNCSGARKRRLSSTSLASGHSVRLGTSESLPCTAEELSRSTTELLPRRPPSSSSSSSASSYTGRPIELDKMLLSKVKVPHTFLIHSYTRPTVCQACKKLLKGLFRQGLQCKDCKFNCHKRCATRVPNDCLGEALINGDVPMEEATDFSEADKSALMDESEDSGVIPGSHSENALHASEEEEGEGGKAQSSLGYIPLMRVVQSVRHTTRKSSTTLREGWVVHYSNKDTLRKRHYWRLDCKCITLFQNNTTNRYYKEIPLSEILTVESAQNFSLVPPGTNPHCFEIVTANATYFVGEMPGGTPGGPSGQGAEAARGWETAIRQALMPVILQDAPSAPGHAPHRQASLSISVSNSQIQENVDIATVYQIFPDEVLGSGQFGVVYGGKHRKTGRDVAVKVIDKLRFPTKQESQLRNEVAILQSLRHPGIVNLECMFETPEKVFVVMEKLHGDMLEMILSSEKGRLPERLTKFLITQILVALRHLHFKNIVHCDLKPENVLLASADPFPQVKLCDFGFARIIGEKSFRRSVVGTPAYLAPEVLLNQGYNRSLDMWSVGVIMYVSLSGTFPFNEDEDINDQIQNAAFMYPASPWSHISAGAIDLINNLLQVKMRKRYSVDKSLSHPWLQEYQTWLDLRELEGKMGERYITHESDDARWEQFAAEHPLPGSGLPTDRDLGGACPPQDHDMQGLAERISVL
inactive: [1] 0.079 | [2] -0.229 | [3] 0.028 | [4] -0.054 | [5] 0.04 | [6] -0.046 | [7] 0.069 | [8] -0.115 | [9] 0.06 | [10] -0.01

PTK2 (UniProt Q05397)
Sequence of UniProt Q05397 (Q05397 whole entry, looked up): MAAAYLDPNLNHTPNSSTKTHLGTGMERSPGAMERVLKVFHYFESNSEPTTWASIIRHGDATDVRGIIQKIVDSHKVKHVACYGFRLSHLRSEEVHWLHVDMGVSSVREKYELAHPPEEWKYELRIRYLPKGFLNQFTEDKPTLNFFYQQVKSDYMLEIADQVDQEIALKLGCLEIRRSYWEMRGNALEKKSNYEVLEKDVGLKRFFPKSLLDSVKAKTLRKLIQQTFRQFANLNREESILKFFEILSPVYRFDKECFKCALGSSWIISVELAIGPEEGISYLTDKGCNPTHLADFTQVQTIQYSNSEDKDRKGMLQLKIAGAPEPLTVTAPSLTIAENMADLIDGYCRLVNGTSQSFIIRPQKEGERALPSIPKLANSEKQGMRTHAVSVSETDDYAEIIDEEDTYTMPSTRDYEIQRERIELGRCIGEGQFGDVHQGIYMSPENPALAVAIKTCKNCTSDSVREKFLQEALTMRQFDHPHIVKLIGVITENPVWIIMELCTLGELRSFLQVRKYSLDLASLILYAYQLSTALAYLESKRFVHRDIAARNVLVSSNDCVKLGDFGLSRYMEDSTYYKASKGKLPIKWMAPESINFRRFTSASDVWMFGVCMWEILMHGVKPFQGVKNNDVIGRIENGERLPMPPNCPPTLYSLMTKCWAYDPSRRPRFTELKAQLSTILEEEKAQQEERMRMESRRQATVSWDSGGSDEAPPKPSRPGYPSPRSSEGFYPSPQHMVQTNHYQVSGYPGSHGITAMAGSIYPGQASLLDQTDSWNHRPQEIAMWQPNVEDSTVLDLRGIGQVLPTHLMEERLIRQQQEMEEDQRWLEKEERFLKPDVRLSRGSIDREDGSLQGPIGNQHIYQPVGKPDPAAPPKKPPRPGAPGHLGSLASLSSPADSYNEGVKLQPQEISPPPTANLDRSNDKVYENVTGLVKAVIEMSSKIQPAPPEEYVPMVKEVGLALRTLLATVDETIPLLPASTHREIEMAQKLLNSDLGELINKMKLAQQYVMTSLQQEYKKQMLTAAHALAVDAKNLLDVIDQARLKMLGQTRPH
inactive: [1] -0.032 | [2] 0.235 | [3] 0.083 | [4] 0.078 | [5] 0.18 | [6] -0.038 | [7] -0.046 | [8] 0.373 | [9] 0.081 | [10] 0.021

PITRM1 isoform 2 (UniProt Q5JRX3)
inactive: [1] 0.014 | [2] -0.035 | [3] 0.011 | [4] -0.021 | [5] -0.002 | [6] 0.021 | [7] 0.013 | [8] 0.005 | [9] 0 | [10] -0.008

PPIE (UniProt Q9UNP9)
inactive: [1] -0.027 | [2] 0.017 | [3] -0.017 | [4] -0.01 | [5] -0.016 | [6] -0.091 | [7] -0.003 | [8] -0.018 | [9] 0.04 | [10] -0.034

PHKG2 (UniProt P15735)
Sequence of UniProt P15735 (P15735 whole entry, looked up): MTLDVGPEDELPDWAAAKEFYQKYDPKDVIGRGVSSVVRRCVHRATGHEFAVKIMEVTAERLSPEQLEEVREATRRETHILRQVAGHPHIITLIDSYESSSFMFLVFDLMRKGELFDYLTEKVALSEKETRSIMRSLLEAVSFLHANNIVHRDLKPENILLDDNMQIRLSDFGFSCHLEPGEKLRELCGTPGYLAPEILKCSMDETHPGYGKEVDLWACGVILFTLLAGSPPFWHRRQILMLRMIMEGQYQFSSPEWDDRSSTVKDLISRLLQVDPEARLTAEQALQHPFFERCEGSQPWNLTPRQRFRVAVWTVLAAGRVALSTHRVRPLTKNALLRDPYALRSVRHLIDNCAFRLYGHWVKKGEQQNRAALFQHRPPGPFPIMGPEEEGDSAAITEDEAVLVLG
inactive: [1] -0.022 | [3] -0.03 | [4] 0.046 | [5] 0.037 | [6] -0.069 | [7] 0.038 | [9] -0.042 | [10] -0.073
active: [2] 0.598 | [8] 0.979

POLR2B (UniProt P30876)
inactive: [1] -0.027 | [2] 0.01 | [3] -0.065 | [4] 0.004 | [5] 0.003 | [6] -0.057 | [7] -0.012 | [8] 0.027 | [9] -0.004 | [10] -0.03

PLEKHA5 isoform 6 (UniProt Q9HAU0)
Sequence of UniProt Q9HAU0 (Q9HAU0 whole entry, looked up): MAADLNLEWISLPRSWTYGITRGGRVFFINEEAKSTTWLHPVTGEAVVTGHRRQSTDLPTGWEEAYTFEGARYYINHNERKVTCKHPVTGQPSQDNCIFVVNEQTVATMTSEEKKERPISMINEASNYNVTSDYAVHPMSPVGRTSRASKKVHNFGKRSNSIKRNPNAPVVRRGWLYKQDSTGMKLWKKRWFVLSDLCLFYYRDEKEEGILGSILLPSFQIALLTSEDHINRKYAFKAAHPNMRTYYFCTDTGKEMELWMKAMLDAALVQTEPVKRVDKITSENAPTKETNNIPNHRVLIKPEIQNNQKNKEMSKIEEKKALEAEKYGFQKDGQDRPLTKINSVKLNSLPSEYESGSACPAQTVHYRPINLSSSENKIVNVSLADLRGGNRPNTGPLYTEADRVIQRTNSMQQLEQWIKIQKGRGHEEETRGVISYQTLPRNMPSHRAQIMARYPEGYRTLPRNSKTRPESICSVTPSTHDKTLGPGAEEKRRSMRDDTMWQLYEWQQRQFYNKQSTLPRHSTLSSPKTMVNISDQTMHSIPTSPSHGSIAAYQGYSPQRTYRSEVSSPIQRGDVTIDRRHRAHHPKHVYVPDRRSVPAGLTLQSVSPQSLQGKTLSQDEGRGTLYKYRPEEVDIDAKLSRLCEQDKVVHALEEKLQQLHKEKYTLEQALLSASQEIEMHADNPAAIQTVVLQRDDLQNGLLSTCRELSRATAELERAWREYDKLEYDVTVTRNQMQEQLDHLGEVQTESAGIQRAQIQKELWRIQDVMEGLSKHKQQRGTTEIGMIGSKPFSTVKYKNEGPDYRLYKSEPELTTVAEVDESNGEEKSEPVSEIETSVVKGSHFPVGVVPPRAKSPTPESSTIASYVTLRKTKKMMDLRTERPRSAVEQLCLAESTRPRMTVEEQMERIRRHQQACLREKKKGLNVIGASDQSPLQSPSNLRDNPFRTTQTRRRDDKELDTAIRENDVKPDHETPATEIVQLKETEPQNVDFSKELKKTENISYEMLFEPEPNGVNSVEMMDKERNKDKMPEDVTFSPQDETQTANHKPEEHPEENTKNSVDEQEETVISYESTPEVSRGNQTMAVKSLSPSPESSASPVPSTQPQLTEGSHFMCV
inactive: [1] -0.052 | [2] 0.032 | [3] 0.006 | [4] -0.005 | [5] 0.021 | [6] -0.011 | [7] 0.009 | [8] 0.011 | [9] -0.008 | [10] -0.003

POLR2G (UniProt P62487)
inactive: [1] 0.01 | [2] -0.02 | [3] -0.024 | [4] 0.007 | [5] 0 | [6] 0.01 | [7] 0.007 | [8] 0.001 | [9] 0.011 | [10] -0.016

PDF (UniProt Q9HBH1)
inactive: [1] 0.014 | [2] 0.002 | [3] -0.037 | [4] 0.02 | [5] 0.067 | [6] -0.064 | [7] -0.012 | [8] 0.022 | [9] -0.034 | [10] 0.056

PHACTR4 isoform 2 (UniProt Q8IZ21)
inactive: [1] 0.005 | [2] -0.004 | [3] 0.022 | [4] -0.016 | [5] 0.012 | [6] -0.017 | [7] -0.015 | [8] -0.006 | [9] -0.002 | [10] -0.027

PHC1 (UniProt P78364)
inactive: [1] 0.054 | [2] 0.023 | [3] 0.087 | [4] -0.024 | [5] -0.049 | [6] -0.003 | [7] -0.02 | [8] 0.003

PIP4K2C (UniProt Q8TBX8)
inactive: [1] 0.169 | [2] -0.015 | [3] 0.047 | [4] 0.298 | [5] 0.029 | [6] -0.095 | [7] -0.012 | [8] 0.035 | [9] 0.033 | [10] -0.085

PDPK1 (UniProt O15530)
active: [8] 0.619
inactive: [1] -0.093 | [2] 0.314 | [3] -0.014 | [4] -0.093 | [5] 0 | [6] -0.094 | [7] -0.011 | [9] 0.019 | [10] -0.059

PHOSPHO2 (UniProt Q8TCD6)
Sequence of UniProt Q8TCD6 (Q8TCD6 whole entry, looked up): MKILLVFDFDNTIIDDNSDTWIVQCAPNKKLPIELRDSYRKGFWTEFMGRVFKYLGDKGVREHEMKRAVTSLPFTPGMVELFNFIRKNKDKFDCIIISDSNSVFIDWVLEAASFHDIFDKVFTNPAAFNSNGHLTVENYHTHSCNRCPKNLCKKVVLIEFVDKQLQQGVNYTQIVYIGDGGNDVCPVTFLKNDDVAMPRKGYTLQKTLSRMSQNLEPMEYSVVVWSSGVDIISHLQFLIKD
inactive: [1] 0.003 | [2] -0.013 | [3] 0.024 | [4] 0.038 | [5] -0.033 | [6] 0.03 | [7] 0.068 | [8] -0.036 | [9] -0.004 | [10] 0.013

PRG4 (UniProt Q92954)
inactive: [1] -0.092 | [2] 0.196 | [3] -0.028 | [4] 0.196 | [5] 0.024 | [6] -0.285 | [7] 0.17 | [8] 0.057 | [9] -0.09

PKP3 isoform 2 (UniProt Q9Y446)
inactive: [1] -0.034 | [2] -0.021 | [3] 0 | [4] -0.039 | [5] -0.001 | [6] -0.012 | [7] 0.007 | [8] -0.051 | [9] -0.021 | [10] 0.02

PHLDB1 (UniProt Q86UU1)
inactive: [1] -0.035 | [2] -0.012 | [3] 0.002 | [4] -0.006 | [5] -0.046 | [6] -0.243 | [7] -0.003 | [8] 0.028 | [9] -0.036 | [10] 0.004

PUF60 (UniProt Q9UHX1)
Sequence of UniProt Q9UHX1 (Q9UHX1 whole entry, looked up): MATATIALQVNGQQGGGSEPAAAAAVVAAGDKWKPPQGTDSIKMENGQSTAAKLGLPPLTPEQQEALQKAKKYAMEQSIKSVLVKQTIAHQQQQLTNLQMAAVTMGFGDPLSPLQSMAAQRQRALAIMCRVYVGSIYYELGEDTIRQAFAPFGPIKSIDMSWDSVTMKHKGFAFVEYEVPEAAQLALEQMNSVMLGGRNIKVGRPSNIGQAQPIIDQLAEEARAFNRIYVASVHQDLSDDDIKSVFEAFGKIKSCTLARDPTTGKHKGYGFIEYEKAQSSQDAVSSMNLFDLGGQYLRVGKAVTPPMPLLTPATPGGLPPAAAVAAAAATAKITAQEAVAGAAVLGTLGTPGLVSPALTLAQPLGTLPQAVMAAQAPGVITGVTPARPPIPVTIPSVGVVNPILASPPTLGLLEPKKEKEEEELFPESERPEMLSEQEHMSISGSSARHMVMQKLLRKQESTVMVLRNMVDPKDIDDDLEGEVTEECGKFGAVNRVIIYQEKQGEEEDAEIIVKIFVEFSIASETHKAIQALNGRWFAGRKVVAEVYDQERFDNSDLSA
inactive: [1] -0.006 | [2] -0.002 | [3] -0.025 | [4] 0.011 | [5] -0.017 | [6] 0.073 | [7] 0.016 | [8] -0.017 | [9] -0.001 | [10] 0.021

PHKA2 (UniProt P46019)
active: [8] 0.302
inactive: [1] 0.005 | [2] 0.163 | [3] -0.05 | [4] 0.019 | [5] -0.028 | [6] -0.148 | [7] 0.015 | [9] 0.001 | [10] -0.037

PDCD10 (UniProt Q9BUL8)
Sequence of UniProt Q9BUL8 (Q9BUL8 whole entry, looked up): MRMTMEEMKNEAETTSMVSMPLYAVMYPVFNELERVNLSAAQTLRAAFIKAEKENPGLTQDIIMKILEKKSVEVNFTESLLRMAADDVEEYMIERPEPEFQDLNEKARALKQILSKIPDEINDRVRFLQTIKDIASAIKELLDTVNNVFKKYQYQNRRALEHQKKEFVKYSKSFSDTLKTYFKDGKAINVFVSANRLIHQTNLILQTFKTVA
inactive: [1] 0.006 | [2] 0.121 | [3] 0.077 | [4] 0.03 | [5] 0.013 | [6] -0.053 | [7] -0.005 | [8] 0.114 | [9] -0.018 | [10] 0.004

PTK2B (UniProt Q14289)
active: [8] 0.377
inactive: [1] 0.011 | [2] 0.109 | [3] 0.041 | [4] 0.026 | [5] 0.059 | [6] -0.122 | [7] -0.067 | [9] 0.072 | [10] -0.04

PPME1 isoform 4 (UniProt Q9Y570)
Sequence of UniProt Q9Y570 (Q9Y570 whole entry, looked up): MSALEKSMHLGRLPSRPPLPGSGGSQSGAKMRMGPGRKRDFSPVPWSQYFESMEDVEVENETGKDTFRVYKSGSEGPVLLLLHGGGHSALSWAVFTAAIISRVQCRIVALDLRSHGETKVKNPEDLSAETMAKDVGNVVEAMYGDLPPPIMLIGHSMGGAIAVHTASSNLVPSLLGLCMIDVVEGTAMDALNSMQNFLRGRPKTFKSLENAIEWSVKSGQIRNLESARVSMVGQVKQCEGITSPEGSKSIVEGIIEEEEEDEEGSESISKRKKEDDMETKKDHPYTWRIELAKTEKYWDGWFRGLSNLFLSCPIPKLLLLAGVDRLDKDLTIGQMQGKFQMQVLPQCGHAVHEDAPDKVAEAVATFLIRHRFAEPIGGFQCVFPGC
inactive: [1] 0.01 | [2] -0.053 | [3] -0.008 | [4] -0.025 | [5] -0.003 | [6] 0.018 | [7] 0.01 | [8] -0.03 | [9] -0.016 | [10] 0.041

POLR3E (UniProt Q9NVU0)
inactive: [1] 0.017 | [2] -0.054 | [3] -0.035 | [4] -0.018 | [5] 0.018 | [6] -0.023 | [7] 0.04 | [8] 0.037 | [9] 0.009 | [10] -0.001
